Entries with a potency or affinity are not part of this list. Results filed as inconclusive are left out. Active and inactive are the calls of the source.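 The calls were made as follows: active = signal loss with fitted half-maximal concentration at or below twice the top valid tested dose in every test run; inconclusive = runs disagree, flat 30 to 70% signal loss, or poor fit; inactive = all runs flat, opposite direction, or potency beyond limit.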
Assay: HEK293T cytotoxicity, dose response, cytotoxicity control for miR-122 modulator project, cell-based, inhibitor set, cherry-pick, set 2 (AID 720697);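 also: 0% = median of neutral control wells and -100% = MG132 positive control wells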
Details: HEK293T viability, CellTiter-Glo luminescence, 48 h; series mostly up to 26 µM; activity change, negative = cytotoxicity: at the top concentration
For `CC(C)Oc1ccc(C(CCN)C2CCCCC2)cc1` (stereo not given), the “activity change, negative = cytotoxicity” value was -62.4% (inactive). In the case of `COCC(=O)N1C[C@H]2[C@@H](c3ccccc31)[C@H](CO)N2C(=O)Nc1ccccc1Cl`, the “activity change, negative = cytotoxicity” value is reported as 72.2% (inactive). In the case of `O=C(Cc1cccnc1)N1[C@@H](CO)[C@@H]2c3ccccc3NC[C@@H]21`, the “activity change, negative = cytotoxicity” value is reported as 133% (inactive). In the case of `Cc1nn(C)cc1NC(=O)C[C@H]1CC[C@@H]2[C@H](COc3ccc(NC(=O)Nc4cccc(Cl)c4)cc3C(=O)N2C)O1`, the “activity change, negative = cytotoxicity” value is reported as 92.5% (inactive). With `CC(C)NC(=O)Nc1ccc2c(c1)C(=O)N(C)[C@H]1CC[C@H](CC(=O)NCC(F)(F)F)O[C@H]1CO2` the “activity change, negative = cytotoxicity” value was 90.7% (inactive). In the case of `CN1C(=O)c2cc(NC(=O)c3cccc(F)c3)ccc2OC[C@H]2O[C@H](CC(=O)O)CC[C@H]21`, the “activity change, negative = cytotoxicity” value is reported as 112% (inactive). In the case of `Cc1cc(CN(C)C(=O)c2cc(COc3ccc4ncccc4c3)on2)on1`, the “activity change, negative = cytotoxicity” value is reported as 15.5% (inactive). For `COC(=O)C[C@@H]1CC[C@H]2[C@@H](COc3ccc(NC(=O)Nc4ccccc4C)cc3C(=O)N2C)O1`, the “activity change, negative = cytotoxicity” value was 87.2% (inactive). With `CN1C(=O)c2cc(NC(=O)c3cccc(F)c3)ccc2OC[C@H]2O[C@@H](CC(=O)O)CC[C@H]21` the “activity change, negative = cytotoxicity” value was 90% (inactive). In the case of `CC(=O)N1[C@@H](CO)[C@@H](c2ccccc2)[C@@H]1CNC(=O)CN1CCOCC1`, the “activity change, negative = cytotoxicity” value is reported as -30.7% (inactive). With `CN1CCN(C(=O)C[C@H]2CC[C@@H]3[C@H](COc4ccc(NC(=O)c5cccs5)cc4C(=O)N3C)O2)CC1` the “activity change, negative = cytotoxicity” value was 39.4% (inactive). With `CNC(=O)C[C@H]1CC[C@@H]2[C@@H](COc3ccc(NC(=O)c4cccc(OC)c4)cc3C(=O)N2C)O1` the “activity change, negative = cytotoxicity” value was 125% (inactive). In the case of `O=C(Nc1ccccc1)N1C[C@@H]2[C@H](c3ccccc31)[C@H](CO)N2C(=O)c1ccncc1`, the “activity change, negative = cytotoxicity” value is reported as 88.5% [at 23.5 µM] (inactive). For `CNC(=O)C[C@@H]1CC[C@@H]2[C@@H](COc3ccc(NC(=O)Nc4ccccc4OC)cc3C(=O)N2C)O1`, the “activity change, negative = cytotoxicity” value was 43.5% (inactive). In the case of `CCCNC(=O)N1[C@@H]2CN(C(=O)c3ccccc3)c3ccccc3[C@@H]2[C@@H]1CO`, the “activity change, negative = cytotoxicity” value is reported as 89.2% (inactive). For `COc1ccc(-c2cc(C3CCN(c4ccc(C(C)=O)cc4[N+](=O)[O-])CC3)[nH]n2)cc1`, the “activity change, negative = cytotoxicity” value was -54.1% (inactive). In the case of `CO[C@@H]1CN(C)C(=O)c2ccc(NS(=O)(=O)c3cccc(F)c3)cc2OC[C@@H](C)NC[C@H]1C`, the “activity change, negative = cytotoxicity” value is reported as -41.8% (inactive). With `COCC(=O)N(C)C[C@H]1Oc2cc(-c3ccc(C#N)cc3)ccc2S(=O)(=O)N([C@H](C)CO)C[C@H]1C` the “activity change, negative = cytotoxicity” value was 113% (inactive). With `CN(C)CCCNC(=O)C[C@H]1CC[C@H]2[C@@H](COc3ccc(NC(=O)c4ccccc4F)cc3C(=O)N2C)O1` the “activity change, negative = cytotoxicity” value was 42.9% (inactive). For `CCCNC(=O)N1[C@H](CNC(C)=O)[C@H](c2ccc(C3=CCCC3)cc2)[C@@H]1CO`, the “activity change, negative = cytotoxicity” value was 139% (inactive). For `CC(C)C(=O)Nc1ccc2c(c1)C(=O)N(C)[C@H]1CC[C@H](CC(=O)Nc3cccc(F)c3)O[C@@H]1CO2`, the “activity change, negative = cytotoxicity” value was 43.4% (inactive). For `C[C@@H]1CN([C@H](C)CO)S(=O)(=O)c2ccc(C3=CCCC3)cc2O[C@@H]1CN(C)C(=O)c1ccc(F)cc1`, the “activity change, negative = cytotoxicity” value was 24.5% (inactive). In the case of `COc1ccc(-c2ccc(C#N)c(OC(=O)c3c(Cl)cccc3Cl)n2)cc1`, the activity change, negative = cytotoxicity is reported as -5.32% [at 6 µM] (inactive). With `CCNC(=O)Nc1ccc2c(c1)C(=O)N(C)[C@H]1CC[C@H](CC(=O)NCCOC)O[C@@H]1CO2` the “activity change, negative = cytotoxicity” value was -18.8% (inactive). With `C/C=C/c1ccc([C@H]2[C@H](CO)N[C@H]2CN(C)S(=O)(=O)c2ccccc2)cc1` the “activity change, negative = cytotoxicity” value was 161% (inactive). In the case of `CCC(=O)N(C)C[C@H]1Oc2cc(C#Cc3ccccc3)ccc2S(=O)(=O)N([C@H](C)CO)C[C@H]1C`, the “activity change, negative = cytotoxicity” value is reported as 43.2% (inactive). For `CO[C@@H]1CN(C)C(=O)c2ccc(NC(=O)c3nc4ccccc4s3)cc2OC[C@H](C)N(Cc2cccnc2)C[C@H]1C`, the “activity change, negative = cytotoxicity” value was 16.9% (inactive). For `CN1C(=O)c2cc(NC(=O)c3cccs3)ccc2OC[C@@H]2O[C@@H](CC(=O)NCCN3CCCCC3)CC[C@@H]21`, the “activity change, negative = cytotoxicity” value was 36.2% [at 23.5 µM] (inactive). For `COCC(=O)Nc1ccc2c(c1)C(=O)N(C)[C@H]1CC[C@@H](CC(=O)NC3CCCC3)O[C@H]1CO2`, the “activity change, negative = cytotoxicity” value was 12.9% (inactive). In the case of `O=C(COC(=O)Cc1ccc(S(=O)(=O)N2CCOCC2)s1)Nc1ccc2c(c1)OCO2`, the “activity change, negative = cytotoxicity” value is reported as 61.9% (inactive). In the case of `COc1ccccc1C#Cc1ccc2c(c1)O[C@H](CN(C)Cc1cccnc1)[C@H](C)CN([C@@H](C)CO)S2(=O)=O`, the “activity change, negative = cytotoxicity” value is reported as 12.4% (inactive). In the case of `CCCN(C[C@@H]1N[C@@H](CO)[C@H]1c1ccc(-c2cccnc2)cc1)C(C)=O`, the “activity change, negative = cytotoxicity” value is reported as 59.9% (inactive). In the case of `Cc1ccccc1-c1nc(CN2CCCC(C(=O)NCCCN3CCOCC3)C2)c(C)o1` (stereo not given), the “activity change, negative = cytotoxicity” value is reported as 124% (inactive). In the case of `COc1ccc(-c2cc(-c3nc4ccccn4c3NCc3ccccc3)ccc2OC)cc1`, the “activity change, negative = cytotoxicity” value is reported as 49.3% (inactive). In the case of `CCCNC(=O)N1C[C@@H]2[C@H](c3ccccc31)[C@H](CO)N2C(=O)C1CCOCC1`, the “activity change, negative = cytotoxicity” value is reported as 11.1% (inactive).

— PubChem BioAssay AID720697 (Broad Institute, 2013)
